# According to ChEMBL document CHEMBL4513216, “Probing the Open Global Health Chemical Diversity Library for Multistage-Active Starting Points for Next-Generation Antimalarials” (ACS Infect Dis, 2020):
# Out of some 69,000 compounds screened, about 8,600 (12%) showed an effect of 50% or more. This excerpt belongs to a sample that is enriched for strong results.
# Test system: Plasmodium berghei
# Test: Screen against P. berghei liver stage (PbLuc), transformed with Luciferase, at 10uM
# Type: functional, HepG2
# Conditions: tested at 10 uM
row,SMILES,INHIBITION [%]
1,O=C(NCC1CC1)[C@@H]1CCO[C@@H]2CCN(Cc3ccco3)C[C@H]21,-22.8
2,CCC[C@@H]1CN(C(=O)c2cc3ccccc3cc2O)C[C@H]1N(C)C,51.5
3,COC(=O)CCC(=O)N(Cc1ccc2cc[nH]c2c1)C1CC1,-8.8
4,c1ccc([C@@H]2CN(Cc3ccncc3)C[C@H]2c2cc[nH]n2)cc1,27.2
5,Cc1ccc(-c2noc(CN3CCCC(Cn4cncn4)C3)n2)cc1 (stereo not drawn),48.2
6,CN(C)C(=O)N1CCN(Cc2ccccc2)[C@@H]2CS(=O)(=O)C[C@@H]21,-33.2
7,Cc1nc(N2CCCC2)nc2c1CCN(C(=O)C1CCCCC1)CC2,-42.8
8,O=C(c1ccco1)N1CCCC(c2cc(C(F)(F)F)n3ncnc3n2)C1 (stereo not drawn),60.4
9,c1ccc(OC2C[C@@H]3CN(Cc4cnccn4)C[C@@H]3C2)cc1 (stereo partly drawn),-15.3
10,COCc1csc(NC(=O)N2CCC(Cc3cnn(C)c3)C2)n1 (stereo not drawn),-27.8
11,O=C(CC1CC1)N1CCN(Cc2cccnc2)c2ncccc2C1,0.618
12,Fc1ccc(CN2CCC3(CCCN(c4nncs4)C3)C2)cc1 (stereo not drawn),-11.6
13,Cn1cc(CN2CCC(CCC(=O)Nc3ccccc3Cl)CC2)cn1,34
14,COc1ccc2cc(C3CN(C(=O)C4CCOCC4)CCO3)ccc2c1 (stereo not drawn),66.8
15,O=C(NCCn1ccnc1)c1ccn(-c2ccccc2F)n1,7.27
16,Cc1cnn(CC(C)NCc2csc(-c3ncccn3)n2)c1 (stereo not drawn),-3.2
17,O=C(c1ccncn1)N1CCC[C@]2(C[C@H](OCC3CC3)CO2)C1,50.9
18,CN(CC(=O)N1CC(C)(C)[C@](O)(C2CC2)C1)Cc1cccnc1,-3.94
19,CN(C)CC(=O)N1CCc2ncnc(-c3cncnc3)c2CC1,6.83
20,O=C(c1cscn1)N1CCC2(CCN(Cc3cccs3)CC2)C1,-5.12
21,C[C@@H]1C[C@H](C(F)(F)F)n2nc(C3CCN(S(C)(=O)=O)CC3)cc2N1,1.5
22,O=C(c1ccc(F)cc1)N1C[C@@H]2OCCN(c3ncccn3)[C@@H]2C1,10

row,SMILES,INHIBITION [%]
1,O=C(c1ccc2c(c1)CCCC2)N1CCn2ncnc2C1,-0.275
2,CNc1cc(-c2ccc(COCCN)cc2)c2cc[nH]c2n1,-8
3,Cc1noc(C)c1CN1C[C@@H]2COC[C@@H](C(=O)N3CCCO3)[C@@H]2C1,57.9
4,CC(C)c1noc(CCC(=O)NCC2CCC(C(N)=O)CC2)n1 (stereo not drawn),-21.8
5,CC(C)NC(=O)CS(=O)(=O)Cc1coc(-c2ccc(F)cc2)n1,33.8
6,CC(=O)N1CC[C@@]2(O)CCCC[C@H]2[C@@H]1c1ccc2c(c1)OCO2,52.1
7,Cc1ccc(-c2cnn(CC(=O)NC(C)C)c2)cc1,45.7
8,c1cnc(NC2COC3(CCN(Cc4cccs4)CC3)C2)nc1 (stereo not drawn),-23.8
9,COc1cccc(OC)c1CN1CC(O)CN(S(C)(=O)=O)CC1=O (stereo not drawn),46.4
10,Cc1cccc(-c2nc(CN3CCCCC3Cn3cncn3)no2)c1 (stereo not drawn),13.9
11,CCN(CCO)C[C@@H]1CN(c2cc(C(F)(F)F)cc(C)n2)C[C@@H]1CO,12.9
12,OCC(CO)N1CCC(c2nccnc2Nc2cnccn2)CC1,-42.9
13,O=C1CC(c2cccnc2)c2c(c(C(=O)O)cn2-c2ccc(Cl)cc2)N1 (stereo not drawn),20
14,COCc1ncc(CN2CCC3(CCNC(=O)CC3)CC2)cn1,-47
15,Cc1cc(NCCNc2ncccc2C)n2nc(C)cc2n1,16
16,COCCN1CCCC(c2nccnc2-c2cccc(Cl)c2)C1 (stereo not drawn),12.75
17,Nc1cccc(C2CN(C(=O)CN3CCOCC3)CCO2)n1 (stereo not drawn),36
18,COCC1CN(Cc2ccc(C)o2)Cc2cn(C)nc21 (stereo not drawn),29.7
19,Cc1ccc(-c2c(C(=O)NC3CCN(C)CC3)csc2C)cc1,68.4
20,O=C(c1cccnc1)N1C[C@H]2CC[C@@H](C1)N(Cc1cc(F)ccc1F)C2,19.2
21,Cc1ccc(C)c(S(=O)(=O)CCN2CCCC2Cn2cccn2)c1 (stereo not drawn),4.93
22,Clc1snnc1CN1CCCCC1Cn1cncn1 (stereo not drawn),10.8

row,SMILES,INHIBITION [%]
1,CS(=O)(=O)Nc1cnn(Cc2cccc(Cl)c2)c1,29.1
2,CCc1oc(C(=O)N(C)Cc2nonc2C)cc1CN(CC)CC,35.7
3,COc1cc(NC(=O)c2ccc(CN3CC[C@H](O)C3)cc2)cc(OC)c1,67.6
4,Cn1cc(N2C(=O)CC[C@@H]3[C@H]2CCN3CC2CCOCC2)cn1,8.52
5,Cc1nc(CCCNC(=O)C2CC(=O)N(C3CC3)C2)sc1C (stereo not drawn),56.8
6,CCc1nnc2n1CCN(CC(=O)N(CC)C1=CCCCC1)C2,24.6
7,Cc1cnc(N2C[C@@H]3C[C@H](C(=O)N(C)C)[C@H](C2)O3)nc1,17.3
8,CNC(=O)c1ccc(C2CN(C(=O)c3cncs3)CCO2)nc1 (stereo not drawn),50
9,COCCCNS(=O)(=O)c1ccc(N2CCCCS2(=O)=O)cc1,73.4
10,CCOc1ccc2[nH]c(=O)c(CN3CCCC(CO)(CO)C3)cc2c1,-46.4
11,COc1cccc(-c2nc3c([nH]2)CCNC3)c1F,61
12,FC1(F)CCN(Cc2ccncc2)CC12CCN(Cc1ccccn1)C2 (stereo not drawn),48.9
13,Cc1nccn1-c1ccc(CNC(=O)c2ccc(O)nc2)cn1,38.3
14,CCNC(=O)COc1ccc(C(=O)NC(C)CCc2ccco2)cc1 (stereo not drawn),20.6
15,CN(Cc1ccncc1)C(=O)NCc1nnc2n1CCCCC2,-4.94
16,CC(CN1CCOCC1)NC(=O)c1cc(Cl)c2c(c1)OCCO2 (stereo not drawn),-23.7
17,CCc1nnc(CS(=O)(=O)c2ccc(C)cc2)n1C,35.1
18,CN1CCN(CC2CC2)C(=O)C12CCN(C(=O)c1ccnnc1)CC2,5.63
19,CCN1CCN(C(=O)C(C)n2cc(Br)cn2)CC1 (stereo not drawn),21.7
20,Cc1nccn1-c1ccc(NC(=O)C2CCCN2CC2CC2)cc1 (stereo not drawn),55.4
21,Cc1ccc([C@@H]2CN(S(=O)(=O)c3ccccc3)C[C@H]2N(C)C)cc1,0.818
22,O=C(Cn1cnnn1)NCC1(O)CCCc2ccccc21 (stereo not drawn),64.7

row,SMILES,INHIBITION [%]
1,O=C(NCc1ccccn1)[C@@H]1COC[C@H]2CN(C3CCC3)C[C@H]21,26.4
2,O=S(=O)(NC1CCCCC12OCCO2)c1cc(F)cc(F)c1 (stereo not drawn),6.83
3,CSc1nccc(N2C[C@@H](CN3CCCCC3)[C@@H](CO)C2)n1,55.7
4,COc1ccc(-c2cc3nc([C@H](C)NC(=O)C4CC4)nn3cn2)cc1,-5.71
5,O=C(NCC(c1ccccc1)N1CCOCC1)Nc1cn[nH]c1 (stereo not drawn),-113
6,CS(=O)(=O)N1CCOCC2(CCN(Cc3ccoc3)CC2)C1,35.5
7,CCCC1CCCN(C(=O)Nc2cccnc2OC)CC1 (stereo not drawn),81.6
8,Cc1cc(C)n(CC2CCCN2Cc2ncc(C(C)(C)C)o2)n1 (stereo not drawn),-25.6
9,CCOCC1CN(C(=O)COc2ccccc2)Cc2cn(C)nc21 (stereo not drawn),5.96
10,CCC1CN(C(=O)Cc2coc(-c3ccccc3)n2)CCO1 (stereo not drawn),7.4
11,Cc1c(C)n(-c2ccccn2)c2nc3c(c(N)c12)CCCCC3,32.2
12,N#Cc1c(F)cccc1N1CCCC(C(=O)Nc2nccs2)C1 (stereo not drawn),-1.85
13,CS(=O)(=O)N1Cc2ccccc2C2(CCN(C(=O)c3ccno3)CC2)C1,55.7
14,COc1cccc(CN2CCCC2c2cccc(F)c2)c1OC (stereo not drawn),1.45
15,COCCN(C)C(C(=O)O)c1ccc(C)c(C)c1 (stereo not drawn),19.4
16,CS(=O)(=O)NCC1CCCCN1C(=O)c1ccsc1 (stereo not drawn),59.5
17,O=C(Cc1ccccn1)N1CCC2(CC1)[C@H](O)C[C@@H]2O,39
18,O=C(c1csc(C2CC2)n1)N1CCCC1Cn1cccn1 (stereo not drawn),1.78
19,CC(C)NC(=O)N1Cc2nccn2CC(COc2cccnc2)C1 (stereo not drawn),22.4
20,CCCN1CCC(Nc2cc(-c3ccccc3)ccc2OC)CC1,78.9
21,O=C(c1cccnc1)N1CCC2(CCN(C(=O)c3ccco3)CC2)C1,59.3
22,O=C(CCC(=O)Nc1nnc(C(F)(F)F)s1)NCC1CCCO1 (stereo not drawn),0.207

row,SMILES,INHIBITION [%]
1,O=C(Nc1ccccc1)N1C[C@@H]2C[C@H](C(=O)N3CCCC3)[C@H](C1)O2,-13.2
2,COCC1c2c(cnn2CC2CC2)CCN1Cc1cccs1 (stereo not drawn),-0.912
3,COc1ccc(OC2CCN(c3ccncc3)CC2)cc1,55.1
4,Cc1nn(C)c2nc(-c3ccccn3)nc(NCCC3CCCN3C)c12 (stereo not drawn),11.2
5,Fc1ccc(-c2nc(CN3CCCC3Cn3cncn3)co2)cc1F (stereo not drawn),33.7
6,CCn1c(C)nnc1CN(C)C1CCN(CCS(=O)(=O)CC)C1 (stereo not drawn),-49.5
7,CSCC[C@H](NC(=O)CCn1ccc2c(Br)cccc21)C(=O)O,-2.13
8,Cc1ccc(CNC(=O)c2nn(C)c3c2CS(=O)(=O)CC3)o1,30.8
9,Clc1cccc(-c2nc(CNC3CCc4ncnn4C3)co2)c1 (stereo not drawn),49.8
10,CCc1nc(CN2CCOC(CN(C)c3cccnn3)C2)cs1 (stereo not drawn),-4.16
11,COC(=O)c1ccc(NC(C)c2ccc3c(c2)CC(=O)N3)nn1 (stereo not drawn),-4.12
12,COc1ccc(C(C(=O)O)N(C)Cc2c(C)nn(C)c2C)c(C)c1 (stereo not drawn),26.9
13,Cn1cc(C2=NOC(C(=O)NC3(c4ccccc4)CCCC3)C2)cn1 (stereo not drawn),-6.975
14,CC(=O)N1CCC12CCN(Cc1ccco1)CC2,9.97
15,CCc1nnsc1C(=O)N1CCN(CC(O)CC)CC1 (stereo not drawn),17.8
16,O=C(Nc1ccc(N2CCCC2)nc1)N1CCc2sccc2C1,-11.5
17,Cc1cc(C(=O)N[C@H](C)c2onc(-c3cccnc3)c2C(=O)O)c(C)o1,-30.7
18,Cc1nc(C)n(CC2CCCN(CC(=O)Nc3nncs3)C2)n1 (stereo not drawn),12.4
19,O=C(Nc1ccc(-n2ccc(C(=O)O)n2)cc1)c1ccccc1,39.5
20,CC(NC(=O)C1CC1)C(=O)N(C)Cc1ccsc1 (stereo not drawn),16.1
